Measurements reported in the supplement of paper PMC11417369.
± gives the standard deviation of the averaged measurements. The full ranking holds about 25,000 sequences; the median of “ln(normalized median fluorescence intensity)” is about 8.6, and the highest 2% start at about 10. For the sample, the highest values were picked, then their nearest neighbours and some sequences at random.

tested on: PfAP2-EXP AP2 domain (GST-tagged); test: gcPBM binding intensity (ln(normalized median fluorescence intensity)); higher = stronger DNA binding
Method in brief: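 The highest Masliner-normalised natural-log median intensity across replicate spots of either probe orientation is reported as binding intensity. GST-tagged P. falciparum DNA-binding domains expressed in E. coli were applied for 1 h to an Agilent 4 × 180k array of primer-extended double-stranded 36-bp intergenic genomic probes plus negative controls, and bound protein was detected with Alexa488 anti-GST antibody and scanned at 488 nm.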

Row | Sequence | gcPBM binding intensity (ln)
1 | GTATATATGTATATATGTACATATATATAATATATT [XGTACX_site56] | 8.5 ± 0.16
2 | AAAAAAAAAAAAATCACACATATGTATTTATATATA [CACACA_site5790] | 8.21 ± 0.46
3 | CATATACGCAAACACACACACATATATATATATATA [CACACA_site501] | 10.2 ± 0.4
4 | AATATATATATACATACATGCATACATATATATATA [TGCATGCA_site784] | 9.8 ± 0.14
5 | ATATATTATTTCTAGTGTACATACCCATATATAATA [XGTACX_site8902] | 8.97 ± 0.33
6 | TTTCTATTACGAACGTGTACATACATTATTCTTAAA [XGTACX_site5816] | 8.88 ± 0.26
7 | AAAAAATGTTAAAAAAGTACTTTCTTTATTTAATAA [XGTACX_site2908] | 8.07 ± 0.4
8 | TATATATATATATATACACACTTGTGCAGAATATTA [CACACA_site5257] | 10 ± 0.55
9 | TATACAGATGGACACACACACATATATATATATATA [CACACA_site5272] | 10.2 ± 0.3
10 | GTATATATGTATATGTGTACACATATTCTTAACTCA [XGTACX_site309] | 8.88 ± 0.33
11 | AATATAATATACATATGTACATATATATATATATAT [XGTACX_site8218] | 10 ± 0.32
12 | ATATTGAAATGTTAATAGAAATATATGGTTAAATTG [XGTACX_negctrl_site212] | 8.34 ± 0.34
13 | ATTATATATAAACACACACACATGCATGCACATATA [CACACA_site4237] | 10 ± 0.26
14 | TTTTAATGAAAACACACACACACATATATATATATA [CACACA_site5295] | 10.3 ± 0.11
15 | CTTTAAACCCTGAACACACACAAATACACCCAAAAA [CACACA_site4297] | 8.81 ± 0.42
16 | TCTATTAATGAATATACACACATTATATATATATAT [CACACA_site5410] | 10 ± 0.49
17 | AATGGTAATCCACATACACACACACCGACACATATA [CACACA_site8876] | 8.72 ± 0.49
18 | TGTGCACGCATATACACACACAAATACAATGATAAA [CACACA_site6656] | 8.65 ± 0.36
19 | TTGTATCCTTAATGCATGCACCAAATAACAAAAGTA | 10.2 ± 0.38

Row | Sequence | gcPBM binding intensity (ln)
20 | TATATATATACATACATACACACATATATATATATA [CACACA_site4109] | 10.1 ± 0.67
21 | ATTATTATATAGTGTGCATGCAATATTAATAAAACC [TGCATGCA_site245] | 10.3 ± 0.4
22 | TATAATAATACGTATTGTACTATTAGGTTAATTCGT [XGTACX_site264] | 8.34 ± 0.33
23 | TTAAAAAAATAATTAACACACACATGTATATCTATA [CACACA_site9026] | 8.21 ± 0.42
24 | ATATAAAAAAAAAAAAAAAAATATATATATATATAT [GTGCAC_negctrl_site251] | 10.2 ± 0.13
25 | AAAATAAAAATAACAACACACATATACTATAATATT [CACACA_site2769] | 8.7 ± 0.46
26 | AAAATATTTATTTTTTGTACACATAAAAACGCACTT [XGTACX_site4132] | 8.62 ± 0.11
27 | ATAATATTATTATAATGTACATATTTCGATATAAAT [XGTACX_site8808] | 8.61 ± 0.42
28 | TATATATATATATATTGTACTTTATATGTTCTTATA [XGTACX_site7545] | 10.3 ± 0.11
29 | TATTAATTAAACCATACACACATAATTTTTTTATAA [CACACA_site843] | 8.21 ± 0.43
30 | GTATTTTTAAATGACACACACATATATATATATATA [CACACA_site1662] | 10.2 ± 0.5
31 | TTCCCCCCCAGACACACACACACATACATACCACAT [CACACA_site2305] | 10.5 ± 0.24
32 | TTGTGTTCTTATTTTTACACCGAAAAATATTAAAAG [CACACA_negctrl_site535] | 8.55 ± 0.29
33 | AGAATAAATAAATATTGTACATATAAAATATATATA [XGTACX_site896] | 8.39 ± 0.35
34 | ACAATTGAAGAAATACGTACATAAAGAAAAACTAGT [XGTACX_site820] | 9.16 ± 0.51
35 | TTTTAAAACAATGAGATTCCTTTCTTTTTTTCTTTT [CACACA_negctrl_site1320] | 7.96 ± 0.59
36 | TAAAGGAGCCTATGAACACACACATGTACTTATATT [CACACA_site9351] | 8.56 ± 0.4
37 | AATATGTATCCATACACACATACATTTTATTTGCAA [CACACA_site874] | 8.65 ± 0.45
38 | TGAACAGACGAGCACACACACACATATATATATATA [CACACA_site1019] | 10.2 ± 0.26

Row | Sequence | gcPBM binding intensity (ln)
39 | TACGAAATCATATGTACACACACATATATATATATA [CACACA_site5216] | 10.1 ± 0.39
40 | TAGCCATTTTTATATTGTACTTATATAATCACATTT [XGTACX_site4407] | 8.72 ± 0.4
41 | CATATAATAAATAATACACACATATTGTAAATATAT [CACACA_site5734] | 8.43 ± 0.44
42 | AGAATAAAAAGGAACACACACACACGCATATAAATA [CACACA_site7659] | 9.01 ± 0.55
43 | TTTTAAACAAGACACACACACATATATATATATATA [CACACA_site925] | 10.2 ± 0.35
44 | TTTAAAAATTTGATCAAACACACGTTGCATAAATTA [CACACA_site3945] | 8.87 ± 0.47
45 | TATATATATATATATACATGCATACATATACATACA [TGCATGCA_site897] | 10.2 ± 0.5
46 | AAAAATAAAAAAAGCACACACATATAAATAAATATA [CACACA_site6968] | 8.69 ± 0.6
47 | TATATTTATAGACACACACACAAAAAAAAAAAAAAA [CACACA_site6818] | 8.37 ± 0.31
48 | ATATATATATATATATGTACATATTTTAATAATTAA [XGTACX_site8549] | 10.2 ± 0.23
49 | TATGTACAAATATGTACACACACACCGATATATATA [CACACA_site4487] | 8.76 ± 0.18
50 | TATTTTTTTTTTTTTTTTTTTTTAAAACATATCAAT [CACACA_negctrl_site925] | 7.95 ± 0.64
51 | ATTAAATACTTCGATTGTACAATTTTTTTTTTTTTT [XGTACX_site832] | 8.59 ± 0.59
52 | TTATTTTCCCTTTGTGCATGCAGTTTACTTTTTGTG [TGCATGCA_site993] | 10.4 ± 0.64
53 | TATATATATATATGTGCACACATAATAAAAAAAAAA [CACACA_site3830] | 10.32 ± 0.064
54 | ATAAATATATATATCACACATATATAATTATATATA [CACACA_site4787] | 8.46 ± 0.3
55 | ACAGCTCTAGGACATGCATGTTATATAGAAAAAGAG [TGCATGCA_site703] | 9.59 ± 0.32
56 | TATCAAAATTGTAATTGTACTTGTAAGTGGATATAT [XGTACX_site5949] | 8.68 ± 0.3
57 | TATTATGTTATATATTGTACATGTTTATTGAAACAA [XGTACX_site5605] | 8.66 ± 0.21
